Measurements as given in PubChem BioAssay AID651564 (Sanford-Burnham Center for Chemical Genomics, 2012).
This is one part of the list. Unmarked numbers belong to inactive results. Active and inactive are the calls of the source. Cut-off read from the data, not from the text of the source: active = IC50 below about 80 µM; inactive = the rest.

Test: isolated mitochondria fluorescence counter-assay – biochemical, uHTS hits, counter-screen for MPTP inhibitor project, dose response (AID 651564)
Settings: isolated mitochondria counterscreen, fluorescence read-out

Row | Compound | IC50
1 | O=Cc1cn(Cc2ccc(F)cc2Cl)c2ccccc12 | 22.6 µM (active)
2 | COc1ccc(C2NCc3ccc4c(c3-n3cccc32)OCO4)cc1OC (stereo not drawn) | > 80 µM
3 | CC(Cc1ccccc1)NCCC(c1ccccc1)c1ccccc1 (stereo not drawn) | 18.7 µM (active)
